In all, about 5,500 compounds went through this assay and about 2,000 (36%) were called active. Not shown: some 18% with an inconclusive outcome. Cut-off read from the data, not from the text of the source: active = normalized growth mostly below about 0.91 (no sharp cut-off); inconclusive = no clear call, values can overlap the other calls; inactive = mostly above about 0.92. Some of the results follow.
Experiment: chemical genetic growth profiling, strain panel (AID 1159580);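 note: tested at 20 µM; growth read once vehicle control cultures reached saturation at 30 °C; 1 = growth at the plate median or of vehicle wells; lower values mean less growth of the strain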
Conditions: S. cerevisiae deletion strains, growth OD

Measured: normalized growth

O=C(O)COc1ccc(Cl)cc1Cl
inactive: locus YAL013W, strain DEP1, stronger effect = lower value 1.01 | locus YAL021C, strain ccr4, stronger effect = lower value 0.997 | locus YAL026C, strain drs2, stronger effect = lower value 1.01 | locus YAL030W, strain snc1, stronger effect = lower value 0.988 | locus YBL061C, strain skt5, stronger effect = lower value 0.997 | locus YBR009C, strain hhf1, stronger effect = lower value 0.992 | locus YBR021W, strain FUR4, stronger effect = lower value 1 | locus YBR023C, strain chs3, stronger effect = lower value 0.992 | locus YBR171W, strain sec66, stronger effect = lower value 1 | locus YBR229C, strain ROT2, stronger effect = lower value 0.999 | locus YBR231C, strain swc5, stronger effect = lower value 0.989 | locus YBR279W, strain paf1, stronger effect = lower value 0.992 | locus YCL011C, strain gbp2, stronger effect = lower value 1 | locus YCL016C, strain dcc1, stronger effect = lower value 0.994 | locus YCL029C, strain bik1, stronger effect = lower value 1.03 | locus YCL061C, strain MRC1, stronger effect = lower value 0.995 | locus YCL069W, strain vba3, stronger effect = lower value 1 | locus YCR088W, strain abp1, stronger effect = lower value 1 | locus YDL005C, strain med2, stronger effect = lower value 0.992 | locus YDL035C, strain GPR1, stronger effect = lower value 1.03 | locus YDL040C, strain nat1, stronger effect = lower value 0.996 | locus YDL074C, strain BRE1, stronger effect = lower value 1.05 | locus YDL101C, strain DUN1, stronger effect = lower value 0.999 | locus YDL134C, strain PPH21, stronger effect = lower value 1.02 | locus YDL185W, strain tfp1, stronger effect = lower value 1.02 | locus YDL192W, strain arf1, stronger effect = lower value 1.02 | locus YDR001C, strain nth1, stronger effect = lower value 1 | locus YDR069C, strain doa4, stronger effect = lower value 0.986 | locus YDR101C, strain arx1, stronger effect = lower value 1.02 | locus YDR137W, strain rgp1, stronger effect = lower value 1.01 | locus YDR150W, strain NUM1, stronger effect = lower value 1.01 | locus YDR159W, strain sac3, stronger effect = lower value 0.982 | locus YDR162C, strain NBP2, stronger effect = lower value 1.01 | locus YDR195W, strain ref2 0.968 | locus YDR297W, strain sur2, stronger effect = lower value 1.01 | locus YDR318W, strain mcm21, stronger effect = lower value 1.03 | locus YDR334W, strain swr1, stronger effect = lower value 1 | locus YDR335W, strain msn5, stronger effect = lower value 0.998 | locus YDR388W, stronger effect = lower value 1.02 | locus YDR392W, strain spt3, stronger effect = lower value 1 | locus YDR502C, strain sam2, stronger effect = lower value 1.02 | locus YEL003W, strain gim4, stronger effect = lower value 0.995 | locus YEL037C, strain rad23, stronger effect = lower value 1.01 | locus YEL061C, strain CIN8 (second series), stronger effect = lower value 0.989 | locus YEL061C, strain CIN8, stronger effect = lower value 1 | locus YER015W, strain faa2, stronger effect = lower value 0.997 | locus YER016W, strain bim1, stronger effect = lower value 1 | locus YER110C, stronger effect = lower value 1.02 | locus YER111C, strain swi4, stronger effect = lower value 0.977 | locus YER155C, strain BEM2 (second series), stronger effect = lower value 1.01 | locus YER155C, strain BEM2, stronger effect = lower value 1.01 | locus YER167W, strain BCK2, stronger effect = lower value 1.02 | locus YFR010W, strain ubp6, stronger effect = lower value 0.998 | locus YGL078C, strain dbp3, stronger effect = lower value 1.02 | locus YGL086W, strain mad1, stronger effect = lower value 1.01 | locus YGL167C, strain pmr1, stronger effect = lower value 1 | locus YGL173C, strain kem1, stronger effect = lower value 0.984 | locus YGL227W, strain vid30, stronger effect = lower value 0.987 | locus YGL240W, strain doc1, stronger effect = lower value 0.982 | locus YGL248W, strain PDE1, stronger effect = lower value 1.03 | locus YGL253W, strain hxk2, stronger effect = lower value 0.995 | locus YGR078C, strain PAC10, stronger effect = lower value 1.02 | locus YGR135W, strain pre9, stronger effect = lower value 1.02 | locus YGR229C, strain SMI1, stronger effect = lower value 1.04 | locus YGR252W, strain gcn5, stronger effect = lower value 1.03 | locus YHR013C, strain ard1, stronger effect = lower value 0.995 | locus YHR027C, strain rpn1, stronger effect = lower value 0.994 | locus YHR030C, strain SLT2, stronger effect = lower value 0.999 | locus YHR079C, strain IRE1 (second series), stronger effect = lower value 1.03 | locus YHR094C, strain hxt1, stronger effect = lower value 1.01 | locus YHR129C, strain ARP1, stronger effect = lower value 1 | locus YHR142W, strain chs7, stronger effect = lower value 1.01 | locus YHR200W, strain rpn10, stronger effect = lower value 1.01 | locus YIL066C, strain RNR3, stronger effect = lower value 1.02 | locus YIL073C, strain SPO22, stronger effect = lower value 1.1 | locus YIL125W, strain kgd1, stronger effect = lower value 1.03 | locus YIR030C, strain dcg1, stronger effect = lower value 1.02 | locus YJL092W, strain hpr5, stronger effect = lower value 0.987 | locus YJL095W, strain BCK1 (second series), stronger effect = lower value 0.987 | locus YJL095W, strain BCK1, stronger effect = lower value 1.02 | locus YJL115W, strain asf1, stronger effect = lower value 1 | locus YJL129C, strain trk1, stronger effect = lower value 1.02 | locus YJL134W, strain LCB3, stronger effect = lower value 1 | locus YJL154C, strain vps35, stronger effect = lower value 1 | locus YJL164C, strain tpk1, stronger effect = lower value 1 | locus YJL166W, strain qcr8, stronger effect = lower value 0.992 | locus YJL168C, strain set2, stronger effect = lower value 1.02 | locus YJL187C, strain SWE1 (second series), stronger effect = lower value 1.01 | locus YJL187C, strain SWE1, stronger effect = lower value 1

— PubChem BioAssay AID1159580 (chemical genetic matrix, 2015)
